Experimental data as given in a collection of fitness landscapes (doi:10.1016/j.celrep.2020.107928).
The full ranking holds about 81,000 sequences; the median of “one-hybrid fitness for binding parS DNA” is about -0.17, and the highest 2% start at about 0.51. This excerpt belongs to a sample that is enriched for the highest values.

B1: Caulobacter ParB omega fusion; a variant is named by its letters at X, in order, B8GW30 (parent)
chain: MESVVVGEPGMSEGRRGLGRGLSALLGEVDAAPAQAPGEQLGGSREAPIEILQRNPDQPRRTFREEDLEDLSNSIREKGVLQPILVRPSPDTAGEYQIVAGERAWRAAQRAGLKTVPIMVRELDDLAVLEIGIIENVQRADLNVLEEALSYKVLMEKFERTQENIAQTIGKSXSHVANXMRLLXLPDEVQSYLVSGELTAXHARAIAAAADPVALAKQIIEGGLSVRETEALARKAPNLSAGKSKGGRPPRVKDTDTQALESDLSSVLGLDVSIDHRGSTGTLTITYATLEQLDDLCNRLTRGI

Variants of: B1
Test: one-hybrid fitness for binding parS DNA (scaled: cognate 1, non-cognate 0); higher = stronger binding
Settings: with parS DNA site
Procedure, shortened: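 Values were rescaled so that cognate is 1 and non-cognate is 0. Each is a fitness, the log change in a variant's read ratio to wild type from Illumina reads of plasmids before and after selection, with three replicate libraries pooled and variants under 10 reads dropped. Selection of the Caulobacter ParB libraries, four specificity codons randomised, used E. coli USO with a HIS3 reporter, site 19 bp from the promoter, on M9-minus-histidine with 0.1 mM IPTG and 5 mM 3-AT for 48 hours at 37°C.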

| Variant | one-hybrid fitness for binding parS DNA |
| --- | --- |
| RMIG | 0.947 |
| RMIH | 0.223 |
| RMPL | ≤ 0.2 |
| RMIP | ≤ 0.2 |
| RMPG | 0.775 |
| VWYT | ≤ 0.2 |
| HCQT | ≤ 0.2 |
| TAHC | ≤ 0.2 |
| RTVS | 1 |
| RTKH | 0.439 |
| RTVN | 0.387 |
| RTKS | 0.815 |
| RTKD | ≤ 0.2 |
| RTVP | ≤ 0.2 |
| PTHK | ≤ 0.2 |
| YTPL | ≤ 0.2 |
| RQST | 0.916 |
| RQRM | 0.349 |
| RQHT | 0.892 |
| RQDT | 0.768 |
| RQHH | 0.292 |
| RQDY | 0.421 |
| RQSM | 0.319 |

| Variant | one-hybrid fitness for binding parS DNA |
| --- | --- |
| RQRT | 0.849 |
| RQHD | ≤ 0.2 |
| RQDM | 0.324 |
| RQSR | ≤ 0.2 |
| RQRK | ≤ 0.2 |
| VPNM | ≤ 0.2 |
| PYKG | ≤ 0.2 |
| NCIC | ≤ 0.2 |
| LPKF | ≤ 0.2 |
| GQSM | ≤ 0.2 |
| WYTC | ≤ 0.2 |
| RQNE | ≤ 0.2 |
| RQGT | 0.847 |
| RQQF | 0.28 |
| RQQR | ≤ 0.2 |
| RQNT | 0.889 |
| RQQT | 0.895 |
| RQGD | ≤ 0.2 |
| RQYT | 0.847 |
| RQYM | 0.318 |
| RQGH | 0.249 |
| RQNQ | ≤ 0.2 |
| RQYK | ≤ 0.2 |

| Variant | one-hybrid fitness for binding parS DNA |
| --- | --- |
| NLLR | ≤ 0.2 |
| RPHV | ≤ 0.2 |
| WPRR | ≤ 0.2 |
| VTAC | ≤ 0.2 |
| DHDY | ≤ 0.2 |
| MGLM | ≤ 0.2 |
| DCQR | ≤ 0.2 |
| HLAT | ≤ 0.2 |
| RQWR | ≤ 0.2 |
| RQCP | ≤ 0.2 |
| RQWT | 0.702 |
| RQWF | ≤ 0.2 |
| RQCT | 0.846 |
| RQLM | 0.301 |
| RQLR | ≤ 0.2 |
| RQLT | 0.86 |
| RQCD | ≤ 0.2 |
| FMNC | ≤ 0.2 |
| QHYS | ≤ 0.2 |
| AARS | ≤ 0.2 |
| AYIV | ≤ 0.2 |
| GHTQ | ≤ 0.2 |
| WFQV | ≤ 0.2 |

| Variant | one-hybrid fitness for binding parS DNA |
| --- | --- |
| RDAG | ≤ 0.2 |
| RPAG | ≤ 0.2 |
| RSAF | 0.266 |
| RSAG | 0.992 |
| REAG | ≤ 0.2 |
| RCAG | 1.02 |
| RPEM | ≤ 0.2 |
| VMQS | ≤ 0.2 |
| RGMD | ≤ 0.2 |
| RGMC | 0.543 |
| RGMG | 0.604 |
| RGMY | ≤ 0.2 |
| RGMN | ≤ 0.2 |
| RGMQ | ≤ 0.2 |
| RGMM | ≤ 0.2 |
| RGMS | 0.672 |
| RGMP | ≤ 0.2 |
| PVHI | ≤ 0.2 |
| HKLN | ≤ 0.2 |
| WWDG | ≤ 0.2 |
| RNHR | ≤ 0.2 |
| DEPC | ≤ 0.2 |
| RVWP | ≤ 0.2 |

| Variant | one-hybrid fitness for binding parS DNA |
| --- | --- |
| RVDQ | ≤ 0.2 |
| RVSG | 0.999 |
| RVDG | 0.874 |
| RVSM | 0.347 |
| RVWH | ≤ 0.2 |
| RVWG | 0.982 |
| RVNG | 0.992 |
| RVNM | 0.324 |
| RVNQ | ≤ 0.2 |
| RVDK | ≤ 0.2 |
| RVSR | ≤ 0.2 |
| AQKQ | ≤ 0.2 |
| HTYC | ≤ 0.2 |
| VSWE | ≤ 0.2 |
| SPNG | ≤ 0.2 |
| LCPA | ≤ 0.2 |
| LGTD | ≤ 0.2 |
| MNAP | ≤ 0.2 |
| PHSE | ≤ 0.2 |
| DQES | ≤ 0.2 |
| NCWT | ≤ 0.2 |
| RCSE | ≤ 0.2 |
| MTTC | ≤ 0.2 |

| Variant | one-hybrid fitness for binding parS DNA |
| --- | --- |
| RVHK | ≤ 0.2 |
| RVCR | ≤ 0.2 |
| RVRM | 0.392 |
| RVRF | 0.266 |
| RVRG | 0.955 |
| RVCG | 0.972 |
| RVHG | 1.03 |
| RVHQ | ≤ 0.2 |
| RVYN | 0.46 |
| RVYP | 0.213 |
| RVCF | 0.249 |
| RVYG | 1.02 |
| MWSG | ≤ 0.2 |
| WLTK | ≤ 0.2 |
| SYTT | ≤ 0.2 |
| YPIF | ≤ 0.2 |
| ESYW | ≤ 0.2 |
| ARYC | ≤ 0.2 |
| RVGG | 1.01 |
| RVGR | ≤ 0.2 |
| RVQF | 0.234 |
| RVGK | ≤ 0.2 |
| RVQR | ≤ 0.2 |

| Variant | one-hybrid fitness for binding parS DNA |
| --- | --- |
| RVLG | 0.992 |
| RVQG | 0.999 |
| RVLD | 0.245 |
| RVLN | 0.423 |
| EAAT | ≤ 0.2 |
| GLPN | ≤ 0.2 |
| PHRK | ≤ 0.2 |
| FRSF | ≤ 0.2 |
| RHWD | ≤ 0.2 |
| RRWN | 0.323 |
| RRWH | ≤ 0.2 |
| RKWM | 0.254 |
| RKWC | 0.887 |
| RRWC | 0.739 |
| RIWR | ≤ 0.2 |
| RIWC | 0.936 |
| RHWC | 0.759 |
| RIWQ | ≤ 0.2 |
| RKWR | ≤ 0.2 |
| RHWH | ≤ 0.2 |
